Bioassay records: PubChem, The Scripps Research Institute Molecular Screening Center
Most compounds without a hit are left out; they make up all but 4.1% or so of the library.
ssDAF-12 act = activates DAF-12 receptor from parasite S. stercoralis; HEK293 ssDAF-12/GRIP1 lit1-tk-luc reporter, luminescence; % of 3 µM dafachronic acid response; activation, % at 6.8 µM; 370,000 compounds, 1% hits;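 active means activation above the mean over all tested compounds plus 3 SD, cut at about 0.9% in these data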
hcDAF-12 act = activates DAF-12 receptor from parasite H. contortus; HEK293 hcDAF-12 lit1-tk-luc reporter, luminescence; 0% DMSO, 100% Δ7-dafachronic acid; activation, % at 6.8 µM; 370,000 compounds, 1.4% hits;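 active means activation above the mean of all tested compounds plus 3 SD, cut at about 5.5% in these data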
DAX1 inh-1 = inhibitors of human orphan nuclear receptor DAX1 (NR0B1); HEK293 Gal4-DAX1 luciferase reporter, luminescence; inhibition, % at 6.75 µM; 340,000 compounds, 0.99% hits; AID 504766;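 active means inhibition above the mean over all tested compounds plus 3 SD, cut at about 4.2% in these data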;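 further: inhibition shows as a rise in luminescence from relieved DAX1 repression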
DAX1 inh-2 = blocks DAX1 repression of SF-1 activated StAR promoter; inhibition, % at 6.8 µM; AID 652010; HEK293T StAR-luciferase reporter, SF-1/DAX-1 repression relief; 370,000 compounds, 1.1% hits;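 active means inhibition above the mean over all tested compounds plus 3 SD, cut at about 3.6% in these data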;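 further: higher inhibition means more luminescence from relief of DAX-1 repression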
hgDAF12 agonist = activates the H. glycines DAF-12 receptor ligand-binding domain | HEK293 GAL4-hgDAF12 UAS-luciferase reporter, agonist luminescence; normalized to butyrate control | AID 687014 | 370,000 compounds, 1.8% hits | activation, % at 6.8 µM;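 active means activation above a cutoff set at the mean of all screened compounds plus 3 SD, cut at about 10% in these data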
LXR ag = LXR-beta agonism as hcDAF-12 counter-screen. HEK293 Gal4-LXR tk-luc reporter, luminescence, 24 h; normalized: DMSO 0%, positive control 100%. 3,400 tested, under 10 active. activation, % at 6.8 µM. shares compounds with hcDAF-12 act. AID 743027;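 active means mean percent activation of the reporter above a cutoff set as the average over tested compounds plus their standard deviation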
Target sequence (P55055 whole entry, looked up, the tested form may be a part): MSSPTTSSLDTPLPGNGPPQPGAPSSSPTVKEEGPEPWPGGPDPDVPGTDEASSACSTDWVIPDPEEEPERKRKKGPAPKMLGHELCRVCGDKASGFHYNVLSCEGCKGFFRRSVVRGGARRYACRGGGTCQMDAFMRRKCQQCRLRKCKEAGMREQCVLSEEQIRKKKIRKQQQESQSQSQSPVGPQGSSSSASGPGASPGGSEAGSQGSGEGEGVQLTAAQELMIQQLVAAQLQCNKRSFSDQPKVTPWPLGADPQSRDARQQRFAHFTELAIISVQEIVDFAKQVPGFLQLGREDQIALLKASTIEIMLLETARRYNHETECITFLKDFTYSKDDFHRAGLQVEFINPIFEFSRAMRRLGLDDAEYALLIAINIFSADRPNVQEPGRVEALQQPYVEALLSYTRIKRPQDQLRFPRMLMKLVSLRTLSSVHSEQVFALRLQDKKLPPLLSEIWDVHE
hcDAF12 ag = hcDAF-12 agonism, confirmation assay; HEK293 hcDAF-12 lit1-tk-luc reporter, luminescence; % of Δ7-dafachronic acid response; activation, % at 6.8 µM; shares compounds with hcDAF-12 act; 3,400 compounds, 61% hits;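 active means mean activation across triplicate tests above the threshold derived from the earlier primary screen, cut at about 5.5% in these data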
Large screens that a line does not name were inactive (follow-up assays come after a bar, where shown).

O=C(Nc1ccc(Cl)cc1)NC1CCCCC1	none
Cc1cc(C(=O)COC(=O)C2=COCCO2)c(C)n1-c1ccc2c(c1)OCO2	none
CCOc1ccc(-c2cc(C(=O)NCc3ccc(F)cc3)[nH]n2)c(C)c1	none (no result: DAX1 inh-1)
O=C(N/N=C/c1cc(Br)c(O)c(Br)c1)C1CC1	none
Clc1ccc(-c2nc3c4ccccc4ccn3c2Cc2ccsc2)cc1	hcDAF-12 act 8.8 (no result: DAX1 inh-1) | LXR ag inactive | hcDAF12 ag 5.8
c1ccc(-c2nc3c4ccccc4ccn3c2CN2CCOCC2)cc1	hcDAF-12 act 8.3 | LXR ag inactive | hcDAF12 ag 6.7
O=C(Nc1ccc(Cl)cc1)Nc1ccccc1Sc1ncc([N+](=O)[O-])s1	ssDAF-12 act 1.1, hcDAF-12 act 7.6 | LXR ag inactive | hcDAF12 ag inactive
COc1ccccc1C(=O)NC(=S)Nc1ccccc1N1CCCC1	hcDAF-12 act 7.1 | LXR ag inactive | hcDAF12 ag 7.6
O=c1[nH]c2cc3c(cc2cc1CN(Cc1ccccc1)Cc1nnnn1Cc1ccco1)OCCO3	hcDAF-12 act 8.3 | LXR ag inactive | hcDAF12 ag inactive
CCn1c(SCC(=O)Nc2ccccc2-c2ccccc2)nnc1-c1cnccn1	none (no result: DAX1 inh-1)
Cc1noc(/C=C/N(C)C)c1S(=O)(=O)N1CCCC(C(=O)N2CCc3ccccc32)C1 (configuration not stated)	none
Cn1c(=N)n(CC(=O)c2ccccc2)c2ccccc21	ssDAF-12 act 2.5, hcDAF-12 act 18.4, hgDAF12 agonist 10.7 (no result: DAX1 inh-1) | LXR ag inactive | hcDAF12 ag 25.0
CN1c2ccsc2/C(=N/Nc2ccc(F)cc2)CS1(=O)=O	ssDAF-12 act 4.7, hcDAF-12 act 7.1, DAX1 inh-1 5.9 | LXR ag inactive | hcDAF12 ag 9.1
CCc1ccccc1Nc1nc(N)nc(COC(=O)C2CCN(C(=O)c3ccc(F)cc3)CC2)n1	none
Cc1ccc(C=Nc2cc([N+](=O)[O-])ccc2C)s1	hcDAF-12 act 6.9 | LXR ag inactive | hcDAF12 ag inactive
O=C(c1ccc(-c2nc3ccccc3s2)o1)N1CCN(c2ccccc2O)CC1	hcDAF-12 act 6.8 | LXR ag inactive | hcDAF12 ag inactive
CN(C)[C@@H]1CCC[C@@H]1OC(=O)C(c1ccccc1)c1ccccc1	none
O=C(OCc1cn(Cc2cccc(F)c2)nn1)N1CCOCC1	none (no result: DAX1 inh-1)
Cc1ccc(-c2cc(C(=O)N3CCN(C(=O)c4ccco4)CC3)[nH]n2)c(C)c1	none
Cc1[nH]c2ccccc2c1/C=N/Nc1nc(Nc2ccc(F)cc2)nc(N2CCOCC2)n1	hcDAF-12 act 6.8 | LXR ag inactive | hcDAF12 ag inactive
COC[C@H]1CCCN1c1ccc2c(c1)O[C@H](C)CCN(C1CC1)S2(=O)=O	none (no result: DAX1 inh-1)
CCCN(CC1CC1)C(=O)c1ccc(CNC(=O)c2cccc(Br)c2)cc1	none (no result: DAX1 inh-1)
CC1CC(C)CN(CCCNC(=O)c2ccc3c(c2)NC(=O)CS3)C1 (configuration not stated)	none
CC(=O)CC[C@@H]1CC[C@]2(CCCN(S(C)(=O)=O)C2)O1	none (no result: DAX1 inh-1)
COc1ccccc1CNC(=O)C/C(C)=N/NC(=O)Cc1ccc(Cl)cc1	none
CC(=O)Oc1ccc(C(=O)Nc2ccc3c(c2)OCCO3)cc1	hcDAF-12 act 9.1, hgDAF12 agonist 11.2 | LXR ag inactive | hcDAF12 ag 8.5
Cc1ccccc1OC1CCN(C(=O)C2CCC(=O)N(C3CCCC3)C2)CC1 (configuration not stated)	none
CCN(CC)CCn1c(=N)n(CC(=O)c2ccc(C)cc2)c2ccccc21	ssDAF-12 act 1.2, hcDAF-12 act 8.2 | LXR ag inactive | hcDAF12 ag inactive
Oc1c(Cl)cc(Cl)cc1C=Nc1cc(C(F)(F)F)ccc1N1CCc2ccccc2C1	ssDAF-12 act 3.2, hcDAF-12 act 20.7, hgDAF12 agonist 20.3 | LXR ag inactive | hcDAF12 ag 16.3
O=C(N/N=C1\CCc2ccccc21)c1ccc(O)cc1	none
N#Cc1ccsc1NC(=O)COC(=O)c1cc2ccccc2cc1O	ssDAF-12 act 1.1, hcDAF-12 act 9.3 | LXR ag inactive | hcDAF12 ag 10.5
CC1=NN(C(=O)c2nn(C)cc2Br)C(O)(C(F)(F)F)C1 (configuration not stated)	hcDAF-12 act 8.9 | LXR ag inactive | hcDAF12 ag inactive
